PubChem BioAssay AID652017 (The Scripps Research Institute Molecular Screening Center, 2013)
The whole screen tested about 370,000 compounds, of which about 3,800 (1%) were called active. Cut-off read from the data, not from the text of the source: active = activation above about 7.8%; inactive = the rest. What follows is part of a selection rich in actives, with near analogues and random picks from the rest.

Test: SMARCA2 (BRM) function activators, primary screen, cell-based, luminescence, high throughput (AID 652017);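 note: 0% = vehicle wells and 100% = reference activator wells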
Details: MG213 cells, MMTV-luciferase reporter, dexamethasone, overnight; at 9.1 µM; active compounds read high

activation, active:
O=C(c1cc(-c2ccccc2O)on1)N1CCCC1 8.63%
COc1ccc(NC(=O)c2sccc2SCC#N)cc1 8.69%
CCCOc1ccc(-c2nc(N)n[nH]2)cc1 8.06%
COc1cc(/C=N/NC(=O)c2ccccc2)ccc1OS(=O)(=O)c1ccccc1 11.6%
CCCCCCOC(=O)NCC(O)c1ccccc1 (centres undefined) 11.2%
Cc1ccc(C(=O)Nc2nc3ccc(Cl)cc3s2)o1 12.3%
Cc1ccc(C(=O)CSc2ccccc2C(=O)O)cc1 9.24%
Cc1ccnc(NC(=O)C2CCN(S(=O)(=O)c3c(C)c(C)cc(C)c3C)CC2)c1 9.5%
CC(C)(C)c1ccc(NC(=O)NCc2ccco2)cc1 8.76%
Cc1n[nH]c(=O)nc1N/N=C/c1cccs1 9.22%
COc1ccc2ccccc2c1CNCc1ccccn1 8.32%
FC(F)(F)c1cccc(-c2nc3ccccc3n2C(c2ccccc2)c2nc3ccccc3[nH]2)c1 (centres undefined) 9.93%
CCCn1c(=O)c2ccccc2n2c(SCC(=O)/C(C#N)=C(\C)N)nnc12 9.35%
COC(=O)c1ccc(NCc2cc(O)ccc2O)cc1 8.39%
Oc1cccc2ccc(/C=C/c3ccc(Br)s3)nc12 10.9%
O=C(CSc1nc2ccccc2[nH]1)c1cccs1 8.32%

activation, inactive:
O=C(Cn1nc(CNc2ccc(Cl)cc2)[n+]2c1CCCCC2)c1ccc(Cl)cc1 -6.64%
CCCC[C@H](C(=O)N(CC)c1ccccc1)[C@@H](O)c1ccc2ccccc2c1 -2.79%
CC(C)(C)OC(=O)NCCc1ccccc1/C=C/S(=O)(=O)NCc1ccc(F)cc1 -3.29%
CCCCSCCCNC(=O)C1CCC(CNS(=O)(=O)c2ccc(NC(C)=O)cc2)CC1 (centres undefined) -2.92%
COc1ccc(Cn2ccc3ccc(-c4ccc5ccn(Cc6ccccc6C)c5c4)cc32)cc1 -1.41%
CCOC(=O)c1c(NC(=S)SC)sc(C(=O)N2CCc3ccccc3C2)c1C -2.6%
Cc1cccc(C(=O)N2CCN(S(=O)(=O)N3CCCCC3)CC2)c1 3.31%
COC(=O)C1CN(Cc2ccc(F)cc2)CCS(=O)(=O)N1Cc1ccc(Cl)cc1 (centres undefined) -2.03%
CC(=O)Nc1nc2ncccn2c1-c1ccc(C(F)(F)F)cc1 -1.69%
COc1cccc(CNC(=O)C2CCCN(c3nc4ccccc4o3)C2)c1OC (centres undefined) -3.99%
O=C(NC1CCCCN(Cc2ccc(Cl)cc2)C1=O)c1ccc(Br)cc1 (centres undefined) -1.79%
COc1ccnc(NC(=S)N2CCN(c3ncc(C(F)(F)F)cc3Cl)CC2)c1 -3.61%
CCCCC(CC)CNC(=O)CCCCn1c(=O)[nH]c2ccsc2c1=O (centres undefined) -1.68%
CN1CCC(=NNC(=O)c2ccc(N(Cc3ccc(Cl)cc3)S(C)(=O)=O)cc2)CC1 -1.44%
Cc1c(CCO)c(=O)n(-c2ccccc2)n1S(=O)(=O)c1ccc(F)cc1 -2.63%
CN1C[C@]2(C=C3CCCCC3n3c(=O)n(-c4ccccc4)c(=O)n32)N=C1NC(=O)c1ccccc1 (some centres undefined) -3.36%
COc1ccc(-n2c(SCC(=O)Nc3ccc4c(c3)OCCO4)nnc2-c2ccc(Cl)cc2)cc1 -0.28%
N/C(=N\OC(=O)CCc1ccccc1)c1ccc(Cl)cc1 5.53%
COc1cc(NC(=S)NCc2ccco2)c(OC)cc1Cl 0.64%
COC(=O)[C@]12C[C@H](CC(=O)NCc3ccccc3)C(=O)N(CCc3ccc(OC)c(OC)c3)C1=C[C@H](C(C)(C)C)O[C@@H]2C -3.03%
Cn1c(=O)n(C)c2cc(S(=O)(=O)Nc3ccc(F)cc3)ccc21 -2.88%
O=C(NCc1ccco1)C1CCCN(S(=O)(=O)c2ccc(Cl)s2)C1 (centres undefined) -1.17%
CCOc1ccc(C(=O)Nc2nccs2)cc1[N+](=O)[O-] 5.63%
Cc1ccc(Cn2cc(CN3[C@@H](C)COc4cc(Br)ccc4S3(=O)=O)nn2)cc1 -6.23%
C=C(C)C#CC(Cc1ccccc1)N(CC1CC1)/C(N)=N/C(=O)OCc1ccccc1 (centres undefined) -1.63%
COc1ccccc1OCC(=O)OCc1cc(-c2ccco2)on1 1.73%
CC(NCc1ccco1)C(=O)N1CCCCC1 (centres undefined) -2.78%
O=C(CSc1nc2c(c(=O)[nH]1)CCCC2)N1CCCCC1 -4.24%
Cc1ccn(CCC(=O)N2c3ccccc3CC2C)n1 (centres undefined) -2.39%
COc1nc(N=C(N)N)nc2c(C)cccc12 5.28%
Cc1ccc(S(=O)(=O)c2c[nH]c3ccc(C)cc3c2=O)cc1 -1.93%
CCN(CC)C(=O)CC[C@H]1CC[C@]2(CCCN(Cc3ccc(Cl)cc3)C2)O1 -0.46%
CC(=O)Nc1ccc(S(=O)(=O)NCC2CCC(C(=O)NCCc3ccccc3)CC2)cc1 (centres undefined) -3.64%
COc1ccc2ccccc2c1CNc1nnnn1C -2.94%
COC(=O)C1=CN(Cc2ccc(OC)c(OC)c2)C=C(C(=O)OC)C1c1cccs1 -1.26%
COC(=O)C1CN(CCc2ccccc2)CCS(=O)(=O)N1Cc1cccc(Cl)c1 (centres undefined) -3.45%
COc1ccccc1N(CC(=O)Nc1ccc(C(F)(F)F)cc1)S(C)(=O)=O -1.17%
c1ccc(Cc2nn3c(Cn4cnc5ccccc54)nnc3s2)cc1 -3.67%
O=C(CSc1nc2ccccc2nc1N1CCCCC1)N1CCN(S(=O)(=O)c2cccc([N+](=O)[O-])c2)CC1 5.57%
Cc1ccc(-n2c(SCC(=O)Nc3cccc4ccccc34)nnc2-c2ccccn2)cc1 -2.65%
COc1cc(NC(=O)C2=C(C)OCCS2)c(Cl)cc1C(=O)NCCCN1CCCC(C)C1 (centres undefined) -0.17%
COC(=O)Cc1nnn2c1[C@H](C)[C@H](c1ccccc1Br)OCC2 -2.14%
CC[C@@H](CCC(=O)N(c1ccccc1)c1ccccc1)C1CC1 -5.25%
COc1cc(NC(=S)N2CCCC(C)C2)cc(OC)c1OC (centres undefined) 3.14%
O=C(Cn1c(=O)sc2ccccc21)Nc1ccc2c(c1)OCCO2 -0.22%
COc1ccccc1Nc1nnc(SC(C)C(=O)NC2CC2)s1 (centres undefined) -2.93%
COc1cccc(/C=C2\CC3(OC(C)=O)CCCN2C3)c1 (centres undefined) 1.54%
Cn1nnnc1NCc1ccc(Cl)c(Cl)c1 -0.94%
COc1ccccc1CCNC(=O)C1CCN(c2nc(C)cc(C)n2)CC1 -2.87%
CC(C)CC1NC(=O)c2cc(Cl)ccc2-n2c1nc1ccccc1c2=O (centres undefined) -0.02%
COc1ccc(/C=C2\CC3(OC(C)=O)CCCN2C3)cc1 (centres undefined) -1.45%
CC1CCN(c2ccc(C(=O)O)cc2NS(=O)(=O)c2ccc(Br)s2)CC1 0.67%
CCOC(=O)c1cc2cc(-c3c(C(=O)OCC)oc4cc(O)cc(O)c4c3=O)ccc2o1 -3.39%
COc1ccc(S(=O)(=O)NC(C)C(=O)NCc2ccncc2)cc1Cl (centres undefined) -1.23%
O=Cc1ccc(OCc2cn3ccccc3n2)cc1 -6.54%
COC(=O)[C@@]12CCCCC=C1N(CCc1ccc(Cl)cc1)C(=O)[C@H]2CC(=O)NCc1ccc(OC)c(OC)c1 -0.41%
CCn1c2ccc(F)cc2c2nnc(SCCN3CCOCC3)nc21 0.99%
CCCNC(=O)Nc1ccc2c(c1)C(=O)N(C)[C@H]1CC[C@H](CC(=O)NCC3CCCCC3)O[C@@H]1CO2 -2.38%
Cc1ccc(-n2c(COc3ccccc3)nnc2SCC(=O)Nc2ccc3c(c2)OCCO3)cc1 -5.34%
COC(=O)[C@]1(C#N)CC(=O)N(CC2CCCCC2)[C@@H]1c1ccccc1 -6.17%
Cc1sc2nc(SCC(=O)c3ccc(O)c(O)c3)n(Cc3ccco3)c(=O)c2c1C -5.31%
FC(F)(F)c1cccc(Cn2ccc3ccc(-c4ccc5ccn(Cc6ccccc6)c5c4)cc32)c1 -1.65%
Cc1ccc(-n2c(SCC(=O)Nc3ccc(S(=O)(=O)Nc4nccs4)cc3)nnc2-c2cccnc2)cc1 -5.55%
COc1ccc(Sc2ccc(NC(=O)c3cccc(Cl)c3)cc2C#N)cc1 -0.62%
CC1(C)CC(=O)C=C(NCCN2CCNCC2)C1 -1.09%
Cc1cc(-c2nc(C)c(-c3nnc(SCC(=O)Nc4ccccc4)n3C)s2)no1 -1.01%
COc1cccc(CNC(=O)[C@H]2CCCN2C(=O)[C@H]2CCCN2C(=O)c2ccc(F)cc2)c1 -5.59%
CCC(c1nc2ccccc2[nH]1)n1c(=O)c(-c2cccs2)nc2ccccc21 (centres undefined) -3.44%
COC(=O)[C@]12CCCCC=C1N(Cc1ccco1)C(=O)[C@H](CC(=O)NCC1CCCCC1)C2 -5.18%
O=C(COc1ccc2c3c(c(=O)oc2c1)CCC3)NC1CCCCC1 -1.03%
CCS(=O)(=O)c1ccc2oc(SCC(=O)N3c4ccccc4CC3C)nc2c1 (centres undefined) 0.08%
Cc1ccc(C)c(C(C)NC(=O)C2CCCO2)c1 (centres undefined) -1.74%
CCCCNC(=O)C[C@H]1C[C@@]2(C(=O)OC)C(=C[C@H](COCc3ccccc3)O[C@@H]2C)N(Cc2ccc(Cl)cc2Cl)C1=O -3.4%
